Measurements taken from PubChem BioAssay (EPA / NIEHS).
Activity calls are given as the source filed them. How the source made its calls: active means hit-call score of the fitted dose curve at least 0.9, where 1 is the maximum; inactive means score below 0.9.

Test: CCTE_Shafer_MEA_acute_cross_correlation_HWHM: CCTE's Neural Acute Assay for Cross Correlation at Half Width at Half Maximum, Shafer Lab (AID 2284026)
Description: CCTE_Shafer_MEA_acute assay is conducted using Axion Biosystems 48 well microelectrode array (MEA) plates and Maestro recording system. Each well of the MEA plate contains a grid of 16 microelectrodes embedded in the culture surface. Electrically active cells, such as neurons, can be cultured over the electrodes, and electrical activity in these cells can be recorded extracellularly. The spontaneous firing of neurons is captured from each electrode on a microsecond timescale providing both temporally and spatially precise data. […] The CCTE_Shafer_MEA_acute assay uses primary cultures of rat cortical neurons. As these cultures mature over time, neural networks develop functional activity and form cohesive networks in which electrical activity can be highly coordinated. Baseline 40-minute recordings are made on days post-plating 13 or 15, followed by a secondary 40-minute recording after chemical exposure.CCTE_Shafer_MEA_acute_cross_correlation_HWHM is a component of the CCTE_Shafer_MEA_acute assay. It measures the distance along the x-axis (phase lag) from the left half maximum height to the center of the cross-correlogram of action potential firing during a recording in a microelectrode array (MEA) using Axion Biosystems Maestro 768 channel amplifier with the AxIS adaptive spike detector. Smaller values indicate a narrower correlogram (greater synchrony). The recordings before and after chemical treatment are used to calculate a percent change in the half width at half maximum of the cross-correlogram in each well.Data from the assay component CCTE_Shafer_MEA_acute_cross_correlation_HWHM was analyzed into 1 assay endpoint. This assay endpoint, CCTE_Shafer_MEA_acute_cross_correlation_HWHM, was analyzed in the negative analysis fitting direction relative to DMSO as the negative control and baseline of activity. Using a type of functional reporter, gain or loss-of-signal activity can be used to understand electrical activity.
Spontaneous activity in the cortical cultures was recorded using an Axion Biosystems Maestro 768 channel amplifier and Axion Integrated Studios (AxIS) v1.8 (or later) software. The amplifier recorded from all channels simultaneously (gain = 1200 x; sampling rate = 12.5 kHz/channel): raw signals were filtered with a Butterworth band-pass filter (300-5000 Hz), which filters out slower local field potentials leaving only fast potentials, i.e., "spikes", arising from extracellular currents associated with action potentials (Pine 2006; Wheeler and Nam 2011). On-line spike detection of filtered signals was conducted with the AxIS adaptive spike detector, using a threshold of 8x the root mean squared (rms) noise on each channel. Any electrodes with rms noise levels greater than 5 uV were grounded (e.g., no data were recorded). Once grounded, an electrode was grounded for the duration of the experiment. All recordings were conducted at 37 C. Wells were deemed usable if on the day of the exposure >/= 10 electrodes were active (defined as >/= 5 spikes/min). On DIV 13 or 15, a minimum of three wells from one cortical culture preparation were treated with each compound (0.03-40 uM). Prior to recording baseline activity, each mwMEA plate was placed in the Maestro at 37 C and allowed to sit for 20 min while firing rates stabilized. Baseline activity (40 min) was recorded before the addition of each compound. An additional 40 min of spontaneous activity was recorded in the presence of each compound. Changes in network parameters relative to baseline were assessed following compound treatment.
With CN(C)Cc1cc(C(C)(C)C)c(O)c(C(C)(C)C)c1 the AC50 was 15 µM (active).
In the case of NC(N)=Nc1nc(CSCCC(N)=NS(N)(=O)=O)cs1, the outcome is reported as “inactive”.
In the case of CNCCC(Oc1ccc(C(F)(F)F)cc1)c1ccccc1 (stereo not given), the AC50 is reported as 7.68 µM (active).
For CCC[Si](OC(C)=O)(OC(C)=O)OC(C)=O, the outcome was “inactive”.
For CC(C)C1OCCN1CCOC(=O)NCCCCCCNC(=O)OCCN1CCOC1C(C)C (stereo not given), the outcome was “inactive”.
In the case of O=[N+]([O-])c1cc(S(=O)(=O)Nc2ccccc2)ccc1Nc1ccccc1, the AC50 is reported as 20.9 µM (active).
In the case of COc1cc(CNC(=O)CCCC/C=C/C(C)C)ccc1O, the AC50 is reported as 5.46 µM (active).
In the case of COc1ccc(C(=O)c2ccccc2O)c(O)c1, the outcome is reported as “inactive”.
For CC[N+](CC)(CC(=O)Nc1c(C)cccc1C)Cc1ccccc1 (tested in a mixture with another compound), the AC50 was 1.05 µM (active).
In the case of CN(C)C(=O)C(CCN1CCC(O)(c2ccc(Cl)cc2)CC1)(c1ccccc1)c1ccccc1, the AC50 is reported as 2.31 µM (active).
For COc1ccccc1Oc1c(NS(=O)(=O)c2ccc(C(C)(C)C)cc2)nc(-c2ncccn2)nc1OCCO, the outcome was “inactive”.
In the case of CC1(C)S[C@@H]2[C@H](NC(=O)[C@H](N)c3ccccc3)C(=O)N2[C@H]1C(=O)O, the outcome is reported as “inactive”.
With CC1(C)S[C@@H]2[C@H](NC(=O)[C@H](N)c3ccc(O)cc3)C(=O)N2[C@H]1C(=O)O the outcome was “inactive”.
In the case of C1CN(CCOCCN2CCOCC2)CCO1, the AC50 is reported as 0.003 µM (active).
For Cc1c(C(N)=O)cc([N+](=O)[O-])cc1[N+](=O)[O-], the outcome was “inactive”.
